{
  "source": "PubChem BioAssay (NCATS)",
  "note": "Results filed as inconclusive are left out. Entries that show only a call come without a potency. Activity calls are given as the source filed them. Calls come from the whole dose curve; as a rule, active = well fitted inhibition curve with a large enough effect; inconclusive = small, poorly fitted or top-dose-only effect; inactive = flat fitted curve, though single readings scatter. Potency is the fitted concentration of half-maximal effect.",
  "data": [
    {"system": "P93_24", "assay": "qHTS profiling for inhibitors of Plasmodium falciparum proliferation (AID 504749); note: nearly all actives have a fitted effect of over 60% in size", "conditions": "P. falciparum in erythrocytes, SYBR Green DNA, 72 h; series mostly up to 28.7 µM", "method_in_brief": "(§1)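 SYBR Green fluorescence (ex 485 nm, em 535 nm) reports parasite DNA after 72 h compound exposure of infected red cells at 0.3% parasitemia, 2.5% hematocrit; signal normalized to 0.29 uM artemisinin and vehicle wells.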", "values": [
      {"smiles": "NC(=O)N/N=C/c1ccc([N+](=O)[O-])o1", "Potency": "8.91 µM (active)"},
      {"smiles": "CCCCN(CCCC)CC(O)c1cc(Cl)cc2c1-c1ccc(Cl)cc1/C2=C/c1ccc(Cl)cc1", "note": "(stereo unspecified)", "Potency": "0.0126 µM (active)"},
      {"smiles": "OCCN1CCN(CCCN2c3ccccc3Sc3ccc(Cl)cc32)CC1", "Potency": "2.24 µM (active)"},
      {"smiles": "CSc1ccc2c(c1)N(CCC1CCCCN1C)c1ccccc1S2", "note": "(stereo unspecified)", "Potency": "11.2 µM (active)"},
      {"smiles": "CC(C)(C)C(=O)C(Oc1ccc(Cl)cc1)n1ccnc1", "note": "(stereo unspecified)", "Potency": "5.01 µM (active)"},
      {"smiles": "Cc1ccc2nc(N)[nH]c(=O)c2c1Sc1ccncc1", "Potency": "14.1 µM (active)"},
      {"smiles": "Cc1c(O)cccc1C(=O)N[C@@H](CSc1ccccc1)[C@H](O)CN1C[C@H]2CCCC[C@H]2C[C@H]1C(=O)NC(C)(C)C", "Potency": "8.91 µM (active)"},
      {"smiles": "Oc1ccc(C(O)CNCCCCCCNCC(O)c2ccc(O)c(O)c2)cc1O", "note": "(stereo unspecified)", "Potency": "10 µM (active)"},
      {"smiles": "CC(C(O)c1ccc(O)cc1)N1CCC(Cc2ccccc2)CC1", "note": "(stereo unspecified)", "Potency": "11.2 µM (active)"},
      {"smiles": "CCOc1nc2cccc(C(=O)O)c2n1Cc1ccc(-c2ccccc2-c2nn[nH]n2)cc1", "Potency": "inactive"},
      {"smiles": "NCCNCCNCCN", "Potency": "inactive"},
      {"smiles": "CSc1ccc2c(c1)C(N1CCN(C)CC1)Cc1ccccc1S2", "note": "(stereo unspecified)", "Potency": "11.2 µM (active)"},
      {"smiles": "COCCOC(=O)C1=C(C)NC(C)=C(C(=O)OC/C=C/c2ccccc2)C1c1cccc([N+](=O)[O-])c1", "note": "(stereo unspecified)", "Potency": "11.2 µM (active)"},
      {"smiles": "COc1ccc2[nH]c(S(=O)Cc3ncc(C)c(OC)c3C)nc2n1", "note": "(stereo unspecified)", "Potency": "7.94 µM (active)"},
      {"smiles": "CCN(CC)CCNC(C(=O)OCCC(C)C)c1ccccc1", "note": "(stereo unspecified)", "Potency": "8.91 µM (active)"}
    ]},
    {"system": "P94_40", "assay": "qHTS profiling for inhibitors of Plasmodium falciparum proliferation (AID 504749); note: nearly all actives have a fitted effect of over 60% in size", "conditions": "P. falciparum in erythrocytes, SYBR Green DNA, 72 h; series mostly up to 28.7 µM", "method_in_brief": "as §1", "values": [
      {"smiles": "CN(C)CCN(Cc1ccccc1)c1ccccn1", "Potency": "inactive"},
      {"smiles": "CCCCN(CCCC)CC(O)c1cc(Cl)cc2c1-c1ccc(Cl)cc1/C2=C/c1ccc(Cl)cc1", "note": "(stereo unspecified)", "Potency": "0.005 µM (active)"},
      {"smiles": "CC(=O)c1ccc2c(c1)N(CCCN(C)C)c1ccccc1S2", "Potency": "inactive"},
      {"smiles": "CSc1ccc2c(c1)N(CCC1CCCCN1C)c1ccccc1S2", "note": "(stereo unspecified)", "Potency": "7.08 µM (active)"},
      {"smiles": "CN1CCN(C2Cc3ccccc3Sc3ccc(Cl)cc32)CC1", "note": "(stereo unspecified)", "Potency": "inactive"},
      {"smiles": "CC(C)(C)C(=O)C(Oc1ccc(Cl)cc1)n1ccnc1", "note": "(stereo unspecified)", "Potency": "7.94 µM (active)"},
      {"smiles": "Cc1ccc2nc(N)[nH]c(=O)c2c1Sc1ccncc1", "Potency": "12.6 µM (active)"},
      {"smiles": "Cc1c(O)cccc1C(=O)N[C@@H](CSc1ccccc1)[C@H](O)CN1C[C@H]2CCCC[C@H]2C[C@H]1C(=O)NC(C)(C)C", "Potency": "10 µM (active)"},
      {"smiles": "CC(CN1c2ccccc2Sc2ccccc21)N(C)C", "note": "(stereo unspecified)", "Potency": "inactive"},
      {"smiles": "CCCn1cnc2c1c(=O)n(CCCCC(C)=O)c(=O)n2C", "Potency": "inactive"},
      {"smiles": "OCc1cc(C(O)CNCCCCCCOCCCCc2ccccc2)ccc1O", "note": "(stereo unspecified)", "Potency": "inactive"},
      {"smiles": "Nc1ncnc2c1ncn2[C@@H]1O[C@H](CO)[C@@H](O)[C@H]1O", "Potency": "inactive"},
      {"smiles": "COc1ccc2[nH]c(S(=O)Cc3ncc(C)c(OC)c3C)nc2n1", "note": "(stereo unspecified)", "Potency": "8.91 µM (active)"}
    ]},
    {"system": "PAD", "assay": "qHTS profiling for inhibitors of Plasmodium falciparum proliferation (AID 504749); note: nearly all actives have a fitted effect of over 60% in size", "conditions": "P. falciparum in erythrocytes, SYBR Green DNA, 72 h; series mostly up to 28.7 µM", "method_in_brief": "as §1", "values": [
      {"smiles": "CN(C)CCCN1c2ccccc2Sc2ccc(Cl)cc21", "Potency": "10 µM (active)"},
      {"smiles": "CN(C)CCN(Cc1ccccc1)c1ccccn1", "Potency": "inactive"},
      {"smiles": "CCCCN(CCCC)CC(O)c1cc(Cl)cc2c1-c1ccc(Cl)cc1/C2=C/c1ccc(Cl)cc1", "note": "(stereo unspecified)", "Potency": "0.0056 µM (active)"},
      {"smiles": "CC(=O)c1ccc2c(c1)N(CCCN(C)C)c1ccccc1S2", "Potency": "inactive"},
      {"smiles": "CSc1ccc2c(c1)N(CCC1CCCCN1C)c1ccccc1S2", "note": "(stereo unspecified)", "Potency": "8.91 µM (active)"},
      {"smiles": "O=C(O)CN1C(=O)c2cccc3cccc(c23)C1=O", "Potency": "inactive"},
      {"smiles": "CC(C)(C)C(=O)C(Oc1ccc(Cl)cc1)n1ccnc1", "note": "(stereo unspecified)", "Potency": "8.91 µM (active)"},
      {"smiles": "CN1CCCCC1CCN1c2ccccc2Sc2ccc(S(C)=O)cc21", "note": "(stereo unspecified)", "Potency": "inactive"},
      {"smiles": "NC1CCN(c2cccc(Cl)n2)CC1", "Potency": "inactive"},
      {"smiles": "Cc1c(O)cccc1C(=O)N[C@@H](CSc1ccccc1)[C@H](O)CN1C[C@H]2CCCC[C@H]2C[C@H]1C(=O)NC(C)(C)C", "Potency": "10 µM (active)"},
      {"smiles": "CNCCCC1c2ccccc2C=Cc2ccccc21", "Potency": "inactive"},
      {"smiles": "CC(CN1c2ccccc2Sc2ccccc21)N(C)C", "note": "(stereo unspecified)", "Potency": "inactive"},
      {"smiles": "CCCn1cnc2c1c(=O)n(CCCCC(C)=O)c(=O)n2C", "Potency": "inactive"},
      {"smiles": "CCOc1nc2cccc(C(=O)O)c2n1Cc1ccc(-c2ccccc2-c2nn[nH]n2)cc1", "Potency": "inactive"},
      {"smiles": "CCOC(CN1CCN(CC(C)C(=O)c2ccccc2)CC1)c1ccccc1", "note": "(stereo unspecified)", "Potency": "inactive"},
      {"smiles": "OCc1cc(C(O)CNCCCCCCOCCCCc2ccccc2)ccc1O", "note": "(stereo unspecified)", "Potency": "inactive"},
      {"smiles": "NCCNCCNCCN", "Potency": "inactive"},
      {"smiles": "Nc1ncnc2c1ncn2[C@@H]1O[C@H](CO)[C@@H](O)[C@H]1O", "Potency": "inactive"},
      {"smiles": "COCCOC(=O)C1=C(C)NC(C)=C(C(=O)OC/C=C/c2ccccc2)C1c1cccc([N+](=O)[O-])c1", "note": "(stereo unspecified)", "Potency": "8.91 µM (active)"},
      {"smiles": "COc1ccc2[nH]c(S(=O)Cc3ncc(C)c(OC)c3C)nc2n1", "note": "(stereo unspecified)", "Potency": "4.47 µM (active)"},
      {"smiles": "CCN(CC)CCNC(C(=O)OCCC(C)C)c1ccccc1", "note": "(stereo unspecified)", "Potency": "inactive"}
    ]},
    {"system": "PC15", "assay": "qHTS profiling for inhibitors of Plasmodium falciparum proliferation (AID 504749); note: nearly all actives have a fitted effect of over 60% in size", "conditions": "P. falciparum in erythrocytes, SYBR Green DNA, 72 h; series mostly up to 28.7 µM", "method_in_brief": "as §1", "values": [
      {"smiles": "CN(C)CCCN1c2ccccc2Sc2ccc(Cl)cc21", "Potency": "10 µM (active)"},
      {"smiles": "CN(C)CCN(Cc1ccccc1)c1ccccn1", "Potency": "inactive"},
      {"smiles": "CCCCN(CCCC)CC(O)c1cc(Cl)cc2c1-c1ccc(Cl)cc1/C2=C/c1ccc(Cl)cc1", "note": "(stereo unspecified)", "Potency": "0.0112 µM (active)"},
      {"smiles": "OCCN1CCN(CCCN2c3ccccc3Sc3ccc(Cl)cc32)CC1", "Potency": "3.16 µM (active)"},
      {"smiles": "CC(=O)c1ccc2c(c1)N(CCCN(C)C)c1ccccc1S2", "Potency": "inactive"},
      {"smiles": "CSc1ccc2c(c1)N(CCC1CCCCN1C)c1ccccc1S2", "note": "(stereo unspecified)", "Potency": "10 µM (active)"},
      {"smiles": "CN1CCN(C2Cc3ccccc3Sc3ccc(Cl)cc32)CC1", "note": "(stereo unspecified)", "Potency": "inactive"},
      {"smiles": "O=C(O)CN1C(=O)c2cccc3cccc(c23)C1=O", "Potency": "inactive"},
      {"smiles": "C[C@]12C[C@H](O)[C@H]3[C@@H](CCC4=CC(=O)CC[C@@]43C)[C@@H]1CC[C@@H]2C(=O)CO", "Potency": "inactive"},
      {"smiles": "NC1CCN(c2cccc(Cl)n2)CC1", "Potency": "inactive"},
      {"smiles": "CC(CN1c2ccccc2Sc2ccccc21)N(C)C", "note": "(stereo unspecified)", "Potency": "inactive"},
      {"smiles": "CCCn1cnc2c1c(=O)n(CCCCC(C)=O)c(=O)n2C", "Potency": "inactive"},
      {"smiles": "CCOc1nc2cccc(C(=O)O)c2n1Cc1ccc(-c2ccccc2-c2nn[nH]n2)cc1", "Potency": "inactive"},
      {"smiles": "CCOC(CN1CCN(CC(C)C(=O)c2ccccc2)CC1)c1ccccc1", "note": "(stereo unspecified)", "Potency": "inactive"},
      {"smiles": "NCCNCCNCCN", "Potency": "inactive"},
      {"smiles": "Nc1ncnc2c1ncn2[C@@H]1O[C@H](CO)[C@@H](O)[C@H]1O", "Potency": "inactive"},
      {"smiles": "CSc1ccc2c(c1)C(N1CCN(C)CC1)Cc1ccccc1S2", "note": "(stereo unspecified)", "Potency": "inactive"}
    ]}
  ]
}
